For experiment [1], the target named is Glutathione peroxidase 1 (Homo sapiens) (UniProt P07203). Nature of the experiment: Primary qHTS Assay for Inhibitors of Recombinant Selenoprotein Glutathione Peroxidase 1 (GPX1) (AID 1845191). Also: nearly all actives have a fitted effect of over 65% in size. As to activity, negative = inhibition: % is scaled to controls: 0 for no effect and ±100 for the full control effect. The gist of the method: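 GPX1 10 nM, GR 100 nM, GSH 1 mM, NADPH 0.5 mM, CHP 0.5 mM (final). 30-min cpd preincubation, RT. Ex340/Em450 read t=0, t=15 min.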
Sequence of Glutathione peroxidase 1 (Homo sapiens) (P07203 whole entry, looked up): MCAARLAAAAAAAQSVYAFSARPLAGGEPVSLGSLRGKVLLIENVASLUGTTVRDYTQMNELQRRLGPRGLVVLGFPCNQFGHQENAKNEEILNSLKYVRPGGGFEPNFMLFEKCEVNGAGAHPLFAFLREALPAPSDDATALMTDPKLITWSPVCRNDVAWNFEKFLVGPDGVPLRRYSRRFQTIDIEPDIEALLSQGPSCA
Experiment [2] has as its target Phospholipid hydroperoxide glutathione peroxidase GPX4 (Homo sapiens) (UniProt P36969). The experiment is described as follows: Primary qHTS Assay for Inhibitors of Recombinant Selenoprotein Glutathione Peroxidase 4 (GPX4) (AID 1845192). Also: nearly all actives have a fitted effect of over 65% in size. As to activity change, negative = inhibition: series mostly up to about 50 µM; % is scaled to controls: 0 for no effect and ±100 for the full control effect. The gist of the method: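 qHTS, GR-coupled: GPX4 200 nM + cpd 30 min RT → GSH 1 mM, NADPH 0.5 mM, GR 100 nM → CHP 0.5 mM start; fluor 340/450 at t0 and t15 min; no-enzyme wells as control.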

The target in experiment [3] is Luciferin 4-monooxygenase (Photinus pyralis) (UniProt P08659). Nature of the experiment: Primary firefly luciferase (FLuc) qHTS assay for identification of artifact compounds. (AID 1845220). Also: nearly all actives have a fitted effect of over 60% in size. Also: potency is read from the fitted curve at half-maximal effect.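 As to activity change, negative = inhibition: series mostly up to about 54 µM; plate controls were DMSO vehicle for no effect and no enzyme for full effect.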 Summed up:
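Reaction readout was CCD-imaged luminescence, taken 5 min after adding 10 nM purified firefly enzyme to compound-treated wells holding 10 uM luciferin and ATP in pH 7.6 buffer.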
For orientation: qHTS replaces the single test concentration by a dilution series.

Experiment [4] in a line: Primary fluorescence-based thiol-reactive (MSTI) qHTS assay for identification of artifact compounds. (AID 1845221). Also: nearly all actives have a fitted effect of over 65% in size. Also: potency is read from the fitted curve at half-maximal effect.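 As to activity change, negative = thiol reactive: series mostly up to about 54 µM; thiol-reactive compounds lower the probe fluorescence signal.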 The gist of the method: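 Probe: MSTI 4 uM, PBS pH 7.4, 2% DMSO. Incubation 1 h, RT, light-protected. Readout fluorescence 525/598 nm.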
Experiment [5] deals with Nanoluciferase (engineered Oplophorus gracilirostris luciferase). The experiment is described as follows: Primary Nanoluciferase (NLuc) qHTS assay for identification of artifact compounds. (AID 1845222).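 Also: NLuc secreted into diluted conditioned medium of S16 cells; series mostly up to about 54 µM.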 The gist of the method: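 Concentration-response data were obtained by luminescence after 5 min with Nano-Glo substrate at 1:100. The enzyme was diluted S16 NLuc-expressing cell medium, preincubated with compound for 15 min at RT. Curves were fitted with a 4-parameter Hill model.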

Experiment [6] is described as follows: Primary redox qHTS assay for identification of artifact compounds. (AID 1845223).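 Also: 0% = DMSO and 100% = reference compound.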 Summed up: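 Redox-cycling detection via DTT (250 uM final) oxidation coupled to Amplex Red (25 uM)/HRP (250 mU/mL) in HBSS. 15 min preincubation plus 30 min after DTT, room temperature. Ex/Em 525/598 nm; 4-parameter Hill fit against DMSO and 10 uM DA3003.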

Values without a mark were called inactive. Records with an inconclusive call do not appear. Active and inactive are the calls of the source. Calls follow the shape of the dose curve; as a rule, active = well fitted curve in the direction sought with a large enough effect; inconclusive = small, poorly fitted or top-dose-only effect, or another doubt; inactive = no such curve, though single readings can be large; an effect the other way counts as inactive or inconclusive.

Sequence of Phospholipid hydroperoxide glutathione peroxidase GPX4 (Homo sapiens) (P36969 whole entry, looked up): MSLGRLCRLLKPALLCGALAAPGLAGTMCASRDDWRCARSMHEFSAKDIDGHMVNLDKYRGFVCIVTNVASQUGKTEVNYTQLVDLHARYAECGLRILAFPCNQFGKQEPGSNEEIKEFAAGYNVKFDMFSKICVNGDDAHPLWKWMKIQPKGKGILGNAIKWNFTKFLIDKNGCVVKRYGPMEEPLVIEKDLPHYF

`FC(F)(F)c1cc(-c2ncn(/C=C\c3nnco3)n2)cc(C(F)(F)F)c1`: the Potency result in experiment [1], in experiment [2], in experiment [3], in experiment [4], in experiment [5] and in experiment [6] was “inactive” throughout.

Consider `NC(=O)c1csc(C2OC(CO)C(O)C2O)n1` (stereo unspecified), for which the Potency result in experiment [1], in experiment [2], in experiment [3], in experiment [4], in experiment [5] and in experiment [6] was “inactive” in each case.

`Cc1cc(Nc2nc(NC(C)c3ncc(F)cn3)ncc2Cl)n[nH]1` (stereo unspecified): the Potency result in experiment [1], in experiment [2], in experiment [3], in experiment [4], in experiment [5] and in experiment [6] was “inactive” each time.

`COc1ccc(F)cc1-c1cc(NC(=O)[C@@H]2CCCNC2)ncc1Cl`: the Potency entry in experiment [1], in experiment [2], in experiment [3], in experiment [4], in experiment [5] and in experiment [6] was “inactive” each time.

Consider `O=C(CN1C(=O)C2(CCCC2)NCC1c1cc(F)cc(F)c1)Nc1ccc2c(c1)CC1(C2)C(=O)Nc2ncccc21` (stereo unspecified), for which the Potency result in experiment [1], in experiment [2], in experiment [3], in experiment [4], in experiment [5] and in experiment [6] was “inactive” each time.

`C=CC1C(OC2OC(CO)C(O)C(O)C2O)OC=C(C(=O)OC)C1CC(=O)OCC1C(C)C(O)CC1C(CO)COC(=O)CC1C(C(=O)O)=COC(OC2OC(CO)C(O)C(O)C2O)/C1=C\C` (stereo unspecified): the Potency entry in experiment [1] and in experiment [2] was “inactive” throughout. For the same molecule, the activity change, negative = inhibition in experiment [3] was -4.67% [at 11.6 µM]. Besides, the activity change, negative = thiol reactive in experiment [4] was 7.86% [at 11.5 µM]. In experiment [5], the activity, negative = inhibition was -0.732% [at 11.6 µM]. Besides, the redox activity (% of DA3003) in experiment [6] is 14.1% [at 11.5 µM].

Turning to `C=C1CC23CC1CCC2C12OC(=O)C(C)(CCC1O)C2C3C(=O)O` (stereo unspecified), the Potency entry in experiment [1], in experiment [2], in experiment [3], in experiment [4], in experiment [5] and in experiment [6] was “inactive” in each case.

For the molecule `CC(C)=CCCC1(C)C=Cc2c(c(C)cc3c2[nH]c2ccccc23)O1` (stereo unspecified), the Potency entry in experiment [1], in experiment [2], in experiment [3], in experiment [5] and in experiment [6] was “inactive” each time. Besides, the Potency in experiment [4] was 2.93 µM (active).

In the case of `Cc1c(F)cc(C(=O)NC2CC2)cc1-c1c(F)cn2c(C(C)(C)C)nnc2c1F`, the Potency entry in experiment [1], in experiment [2], in experiment [3], in experiment [4], in experiment [5] and in experiment [6] was “inactive” each time.

In the case of `COc1cc2ncnc(Nc3cccc(Cl)c3F)c2cc1OC(=O)N1CCN(C)C[C@H]1C`, the Potency result in experiment [1], in experiment [2], in experiment [3], in experiment [4], in experiment [5] and in experiment [6] was “inactive” in each case.

Consider `CC(=O)O[C@H]1C[C@@]2(C)[C@@H](CC[C@H]3[C@@]4(C)C=CC(=O)[C@@H](C)[C@@H]4[C@H](O)C(=O)[C@@]32C)/C1=C(/CCC=C(C)C)C(=O)O`, for which the Potency result in experiment [1], in experiment [2], in experiment [3], in experiment [4], in experiment [5] and in experiment [6] was “inactive” in each case.

`CNC(=O)c1cc(Oc2ccc3nc(N[C@@H]4CCCC[C@H]4O)sc3c2)ccn1`: the Potency result in experiment [1], in experiment [2], in experiment [4], in experiment [5] and in experiment [6] was “inactive” throughout. For the same molecule, in experiment [3], the Potency is 12 µM (active).

Take `C=C1C(=O)O[C@H]2[C@H]1CC/C(C)=C/CC[C@@]1(C)O[C@@H]21`: the Potency result in experiment [1], in experiment [2], in experiment [3], in experiment [4], in experiment [5] and in experiment [6] was “inactive” in each case.

As to `CC(C)CNCc1ccc(-c2ccccc2S(=O)(=O)N2CCCC2)cc1`, the Potency result in experiment [1], in experiment [2], in experiment [3], in experiment [4], in experiment [5] and in experiment [6] was “inactive” each time.

Regarding `C[C@@H]1CCN(C(=O)N2CCCC2)C[C@@H]1N(C)c1ncnc2[nH]ccc12`, the Potency result in experiment [1], in experiment [2], in experiment [3], in experiment [4], in experiment [5] and in experiment [6] was “inactive” throughout.

`C/C1=C\C[C@]2(C)C(=O)C(O)=C([C@H](C)CO)[C@H]2C/C=C(\C)[C@@H](O)CC/C(C)=C/CC1`: the Potency result in experiment [1], in experiment [2], in experiment [3], in experiment [4], in experiment [5] and in experiment [6] was “inactive” throughout.

Consider `Cc1ccc(-c2c(C(=O)CF)n(CCCO)c3ncnc(N)c23)cc1`, for which the Potency entry in experiment [1], in experiment [2], in experiment [3], in experiment [4], in experiment [5] and in experiment [6] was “inactive” in each case.

As for `O=C1CCC(c2ccccc2)(C2CCN(Cc3ccc(I)cc3)CC2)C(=O)N1` (stereo unspecified), the Potency entry in experiment [1], in experiment [2], in experiment [3], in experiment [4], in experiment [5] and in experiment [6] was “inactive” throughout.

`CS(=O)(=O)c1ccc([C@H](CC2CCCC2)C(=O)Nc2nccs2)cc1`: the Potency entry in experiment [1], in experiment [2], in experiment [3], in experiment [4], in experiment [5] and in experiment [6] was “inactive” each time.

Turning to `O=C(NCc1ccc(F)cc1)C(=O)c1c[nH]c2ccccc12`, the Potency result in experiment [1], in experiment [2], in experiment [3], in experiment [4], in experiment [5] and in experiment [6] was “inactive” each time.

For `Cc1cccc(Oc2cnc(=O)[nH]c2)c1`, the Potency entry in experiment [1], in experiment [2], in experiment [3], in experiment [4], in experiment [5] and in experiment [6] was “inactive” in each case.

The record behind these values is PubChem BioAssay (NCATS).
